Source: PubChem BioAssay (National Center for Advancing Translational Sciences (NCATS))
BCR signal inh: inhibitors of chronic active B-cell receptor signaling. 0.05% of 340,000 active. ABC-DLBCL IkBa-CBG/CBR reporter, luminescence ratio, 4 h. AID 493014. Potency, µM (highest dose often 46.1 µM), without a hit: top-dose activity change, negative = inhibition, actives largely listed as inhibitors; active means well fitted inhibition curve with a large enough effect in the signal ratio, with a control signal flat, not every such curve was filed as active; inconclusive means small, poorly fitted or top-dose-only effect, or effect the other way, or a change in a side signal; the % refers to the signal ratio;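 further: potency means the concentration at half of the fitted maximal effect; plate controls were basal doxycycline-induced cells for no effect and cells given 10 µM MG132 for full effect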
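Compounds up to 46 uM were incubated four hours with TMD8 cells whose green CBG68 luciferase is fused to IkappaBalpha; red CBR luminescence normalised the signal, and concentration-effect curves were fitted to fusion, red and ratio data.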
Giardia kill: Giardia lamblia killing; AID 540267; activity change, % at 7.66 µM, hits read low; Giardia lamblia trophozoite viability; 0.15% of 340,000 active; in the data active means activity change below about -80%; inconclusive means between about -30% and that limit;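 further: parasites exposed to compound for two days anaerobically before the ATP read; on the % scale 0 is the no-effect control and ±100 the full control effect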
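Anaerobic 48 hrs incubation at 37 deg C of 100 trophozoites/well with test compounds; ATPLite 1-Step luminescence, 15-30 min RT, reports cellular ATP as viability.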
MCF10A rereplic: DNA re-replication induction in MCF 10a cells; Potency, µM (series often up to 46.1 µM), inactives show at the highest dose activity, positive = re-replication, most hits filed as activators; 2.9% of 350,000 active; MCF 10A DNA re-replication, Hoechst nuclear intensity, 48 h; AID 624296; further: potency means the concentration at half of the fitted maximal effect; % of control where 0% means no effect; nearly all actives have a fitted effect of over 50% in size
VP16 counter: counter-screen for ROR gamma inhibitors: Gal4-VP16 reporter; Drosophila S2 Gal4-VP16 UAS-luciferase, luminescence, 20 h; Potency, µM (top dose mostly 53.6 µM), without a hit: at the highest dose activity, negative = inhibition, most hits filed as inhibitors; 3.5% of 310,000 active; AID 2546;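 further: Gal4-VP16 expression switched on by copper sulfate through the metallothionein promoter; potency means the concentration at half of the fitted maximal effect; on the % scale 0 is the no-effect control and ±100 the full control effect; nearly all actives have a fitted effect of over 50% in size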
SW480 rereplic: DNA re-replication induction in SW480 cells; 1.8% of 340,000 active; AID 624297; SW480 DNA re-replication, Hoechst DNA content imaging, 48 h; Potency, µM (titrated, usually from 46.1 µM), for the others: at the top dose re-replication activation, usual class: activators; further: potency means the concentration at half of the fitted maximal effect; % of control where 0% means no effect; nearly all actives have a fitted effect of over 55% in size
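Compounds, transferred as 23 nL by pin tool, were incubated with cells for 48 hr; DNA content per nucleus was then quantified by Hoechst staining and fluorescence plate imaging.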
RORgamma inh: ROR gamma (mouse) transcription inhibition; 5.4% of 310,000 active; Potency, µM (highest dose often 53.6 µM), for inactives: top-dose activity change, negative = inhibition, usual class: inhibitors; P51450; Drosophila S2 Gal4-RORgamma UAS-luciferase reporter, 20 h; AID 2551; further: potency means the concentration at half of the fitted maximal effect; on the % scale 0 is the no-effect control and ±100 the full control effect; nearly all actives have a fitted effect of over 60% in size
Target sequence (P51450 whole entry, looked up, the tested form may be a part): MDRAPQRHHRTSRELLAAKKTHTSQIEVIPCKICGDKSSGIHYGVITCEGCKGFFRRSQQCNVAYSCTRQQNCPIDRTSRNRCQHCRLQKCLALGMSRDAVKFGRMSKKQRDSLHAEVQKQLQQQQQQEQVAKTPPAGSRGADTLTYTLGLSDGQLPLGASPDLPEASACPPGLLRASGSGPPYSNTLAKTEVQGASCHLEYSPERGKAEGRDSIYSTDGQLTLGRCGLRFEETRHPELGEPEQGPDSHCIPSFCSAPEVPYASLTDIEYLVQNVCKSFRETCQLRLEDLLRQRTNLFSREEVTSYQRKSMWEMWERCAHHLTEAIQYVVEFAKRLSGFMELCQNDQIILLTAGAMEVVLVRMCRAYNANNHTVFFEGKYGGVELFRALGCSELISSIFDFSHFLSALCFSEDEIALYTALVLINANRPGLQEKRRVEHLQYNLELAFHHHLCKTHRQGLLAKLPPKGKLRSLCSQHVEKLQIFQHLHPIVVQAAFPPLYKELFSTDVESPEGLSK
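Drosophila S2 cells stably expressing Gal4-DBD/mouse RORγ fusion under metallothionein promoter plus UAS-luciferase; compound 1 h, then 700 uM CuSO4 induction for 20 h at ambient temperature; inhibition read as reduced luminescence.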
An asterisk follows results filed as active; ? = inconclusive; / = no result shown; [ ] = remark or other dose. A selection: hits, their analogues and other compounds. The true share with any hit is near 8.3%. Unless noted, the call rests on the fitted dose curve; in most records, active means well fitted curve in the direction sought with a large enough effect; inconclusive means small, poorly fitted or top-dose-only effect, or another doubt; inactive means no such curve, though single readings can be large; an effect the other way counts as inactive or inconclusive.

SMILES | BCR signal inh | Giardia kill | MCF10A rereplic | VP16 counter | SW480 rereplic | RORgamma inh
O=C(CCC(=O)Nc1ccccc1)N/N=C/c1ccc2c(c1)OCO2 | 4% | -20 | 2% | 2% | -3% | 15%
CCOc1ccc(Cc2nnc(SCC(=O)Nc3ccc(C(C)=O)cc3)[nH]c2=O)cc1 | -8% | 14 | 3% | / | 1% | /
CC1=CC(C)(C)Nc2ccc(OC(=O)c3cccnc3)cc21 | ? | 13 | 2.6µM* | 0.79µM* | 3.7µM* | 0.5µM*
Cc1ccc(C(=O)NCC#N)cc1 | 7% | -7 | -7% | -4% | -7% | -13%
CCC(c1nnc(SCC(=O)Nc2nnc(-c3ccccc3)o2)o1)N(C)C (stereo not drawn) | 0% | -6 | 2% | ? | 4% | 13µM*
CC(C)(C)NC(=O)COC(=O)c1c2c(nc3ccccc13)CCC2 | 6% | 13 | 5% | 0% | -8% | -15%
O=C(NC(=S)NC1CCS(=O)(=O)C1)c1ccccc1 (stereo not drawn) | 0% | 2 | -5% | -9% | 0% | 17%
CCC(C)Sc1cccc(-c2nc3cc(C)ccn3c2NC2CCCCC2)c1 (stereo not drawn) | 2% | 1 | 18µM* | / | ? | /
COc1ccccc1-c1cc(C(=O)Nc2cc(C)nn2-c2ccccc2)no1 | ? | 20 | 1.3µM* | ? | 21% | ?
CC(C)Cn1c(C(C)C)nc([N+](=O)[O-])c1S(=O)(=O)c1ccc(F)cc1 | ? | 6 | 21µM* | ? | 18µM* | 11µM*
CN(C(=S)NC(=O)c1ccccc1)C1CCCCC1 | -2% | 5 | 3% | 1.3µM* | 14% | 1.1µM*
Cc1ccc(/C=N/NC(=O)c2ccoc2C)o1 | ? | 0 | 13% | 23% | 1% | -12%
CCOc1ccc2nc(SCC(=O)N3c4ccccc4Sc4ccccc43)c(C#N)cc2c1 | 2% | -3 | ? | 1% | 4% | 0%
O=C(O)c1ccc(N/N=C/c2ccc(OC(=O)c3cccc(Cl)c3)cc2)cc1 | ? | 5 | 13% | 0.35µM* | -1% | ?
O=C(c1ccco1)N1CCCC(c2nc3c(nnn3Cc3ccc(F)cc3)c(=O)[nH]2)C1 (stereo not drawn) | 2% | -4 | -8% | 5% | -1% | 38%
Cc1nc2cncnc2n(Cc2ccccc2)c1=O | / | / | / | -1% | / | -9%
CC(Cc1ccc(O)c(O)c1)(NN)C(=O)O (stereo not drawn) | / | / | / | -17% | / | -10%
CCOc1ccc(S(=O)(=O)N(CC(=O)N/N=C/c2ccc(-c3ccc([N+](=O)[O-])cc3)o2)c2ccccc2)cc1 | 4% | -3 | 0.82µM* | -3% | 21µM* | 18%
O=C(NC(=S)NCc1ccc2c(c1)OCO2)c1ccccc1 | -1% | 19 | -1% | 18µM* | -5% | 20µM*
CC1=CC(C)(C)Nc2ccc(C)cc21 | 0% | -22 | -3% | -4% | -4% | -1%
CC(NC(=S)NCc1ccc(F)cc1)C12CC3CC(CC(C3)C1)C2 (stereo not drawn) | -9% | -18 | ? | 5µM* | -48% | 1.8µM*
NC(=O)CC(NC(=O)c1ccc(Br)cc1)c1ccc(N2CCN(c3ccccc3)CC2)c([N+](=O)[O-])c1 (stereo not drawn) | ? | 1 | 1% | 1% | 0% | ?
CN(CC(=O)Nc1ccc(F)cc1)C(=O)COC(=O)CSc1ccc(F)cc1 | ? | -7 | 0% | / | -2% | /
CCN(CC)c1ccc2cc(C=O)c(=O)oc2c1 | / | -1 | 12µM* | -4% | ? | -11%
CCOC(=O)C1=C(C)NC(=S)NC1c1ccsc1 (stereo not drawn) | 6% | 9 | 2% | ? | -4% | 11µM*
SMILES | BCR signal inh | Giardia kill | MCF10A rereplic | VP16 counter | SW480 rereplic | RORgamma inh
O=C(NC(=S)NCCC1=CCCCC1)c1ccc(Br)o1 | ? | -7 | 12% | ? | -1% | 4.5µM*
COc1ccc2c(c1)NC(c1ccc(N(C)C)cc1)c1cccn1-2 (stereo not drawn) | -7% | 3 | ? | -2% | 18µM* | 13%
O=C(CCc1ccccc1)Nc1nnc(-c2ccc3c(c2)OCCO3)o1 | 2% | 25 | ? | ? | 0% | 6.3µM*
O=C(CCCCC(=O)N1CCOCCOCCOCC1)OCc1ccccc1 | 6% | -14 | 1% | -16% | -1% | 2%
CCOC(=O)OCC1OC(C#Cc2ccc(C)cc2C)C=CC1OC(=O)OCC (stereo not drawn) | / | / | / | 10%[10 µM] | / | 12%[10 µM]
CN(CC(=O)Nc1c(Cl)cccc1Cl)C(=O)Cn1[nH]c(=O)c2ccccc2c1=O | -1% | -14 | 0% | / | 4% | /
C=CCNC(=S)NNC(=O)c1csc(C)c1C | 4% | 6 | -4% | 7.9µM* | -8% | ?
CC1CCN(S(=O)(=O)c2ccc3c(c2)N(C)C(=O)CC(=O)N3C)CC1 | 9% | 10 | 3% | -1% | -5% | -25%
COc1cc(Nc2ccc(S(=O)(=O)N3CCN(C)CC3)cc2[N+](=O)[O-])cc(OC)c1 | -4% | -1 | 2% | / | 3.3µM* | /
Cc1onc(-c2ccccc2)c1C(=O)N1CCN(c2ncccn2)CC1 | 0% | 0 | 11% | 10% | -8% | -20%
Clc1ccc(/C=N\Nc2ccccc2)cc1 | 0% | 22 | ? | 18% | -1% | 1%
Cc1cccc2nc(CSc3ccccc3N)cn12 | / | -1 | 24% | / | 1%[9.22 µM] | /
Cc1ccc(OCC(=O)N/N=C/c2cccc3cccnc23)cc1 | ? | -7 | 0% | ? | ? | 16µM*
O=C1C=CC2C(c3ccc4c(c3)OCO4)CC1N2Cc1ccccc1 (stereo not drawn) | 6% | 6 | ? | -5% | 4% | -3%
C=CCC(COCc1ccccc1)NS(=O)(=O)c1ccccc1Br (stereo not drawn) | ? | -6 | -9% | -22% | -17% | ?
CC1=NC(=O)C(N=Nc2cccc(C(=O)O)c2)N1c1ccccc1 (stereo not drawn) | ? | -10 | -2% | 8.9µM* | 2% | 5.6µM*
CN(C)CCCN(Cc1cc2cc3c(cc2[nH]c1=O)OCO3)C(=S)Nc1cccc(Cl)c1 | ? | 6 | 16µM* | ? | ? | 21%
COc1cccc(N=Nc2c(C)[nH]n(-c3ccccc3)c2=O)c1 | 5% | -22 | -3% | ? | -22% | -2%[1.91 µM]
N#Cc1ccc(N2CCCNCC2)nc1 | 0% | -15 | -3% | 3% | -9% | 1%
CC1(C)OC(=O)C=C[C@]2(C)[C@H]3CC[C@@]4(C)[C@H](C(=O)O)OC(=O)[C@H]5O[C@]54[C@]3(C)C(=O)C[C@@H]12 | 1% | -17 | -14% | / | 2% | /
COc1cccc(CN(C)C(=O)CCc2nnc(-c3ccsc3)o2)c1 | ? | 0 | 0% | -10% | 1% | -20%
CCc1nc(C)c(-c2ccccc2)c(=O)[nH]1 | ? | 0 | ? | -3% | 18µM* | -2%
O=C1OCCN1C(=O)[C@H]1[C@H](c2ccc(F)cc2)C(c2ccc(F)cc2)=NN1c1ccccc1 | -2% | 8 | 5.8µM* | 0% | 18µM* | 18%
O=C(/C=C/c1ccccc1)NC(=S)Nc1ccccc1O | ? | -26 | 13% | ? | ? | ?
